This note sets out measurements from paper PMC4336329 (PLoS ONE, 2015).

The structures appear in SMILES notation. In all, about 310,000 compounds went through this assay and about 2,200 (0.71%) showed an effect of 50% or more. Effects have a minus sign here. What follows is part of a selection rich in strong results, with near analogues and random picks from the rest.

The target in this experiment is human ether-à-go-go-related gene (hERG) potassium channel (human, UniProt Q12809). Put plainly: primary screen, population patch clamp on CHO cells stably expressing hERG; higher = less effect of the substance.
Sequence of human ether-à-go-go-related gene (hERG) potassium channel (Q12809 whole entry, looked up): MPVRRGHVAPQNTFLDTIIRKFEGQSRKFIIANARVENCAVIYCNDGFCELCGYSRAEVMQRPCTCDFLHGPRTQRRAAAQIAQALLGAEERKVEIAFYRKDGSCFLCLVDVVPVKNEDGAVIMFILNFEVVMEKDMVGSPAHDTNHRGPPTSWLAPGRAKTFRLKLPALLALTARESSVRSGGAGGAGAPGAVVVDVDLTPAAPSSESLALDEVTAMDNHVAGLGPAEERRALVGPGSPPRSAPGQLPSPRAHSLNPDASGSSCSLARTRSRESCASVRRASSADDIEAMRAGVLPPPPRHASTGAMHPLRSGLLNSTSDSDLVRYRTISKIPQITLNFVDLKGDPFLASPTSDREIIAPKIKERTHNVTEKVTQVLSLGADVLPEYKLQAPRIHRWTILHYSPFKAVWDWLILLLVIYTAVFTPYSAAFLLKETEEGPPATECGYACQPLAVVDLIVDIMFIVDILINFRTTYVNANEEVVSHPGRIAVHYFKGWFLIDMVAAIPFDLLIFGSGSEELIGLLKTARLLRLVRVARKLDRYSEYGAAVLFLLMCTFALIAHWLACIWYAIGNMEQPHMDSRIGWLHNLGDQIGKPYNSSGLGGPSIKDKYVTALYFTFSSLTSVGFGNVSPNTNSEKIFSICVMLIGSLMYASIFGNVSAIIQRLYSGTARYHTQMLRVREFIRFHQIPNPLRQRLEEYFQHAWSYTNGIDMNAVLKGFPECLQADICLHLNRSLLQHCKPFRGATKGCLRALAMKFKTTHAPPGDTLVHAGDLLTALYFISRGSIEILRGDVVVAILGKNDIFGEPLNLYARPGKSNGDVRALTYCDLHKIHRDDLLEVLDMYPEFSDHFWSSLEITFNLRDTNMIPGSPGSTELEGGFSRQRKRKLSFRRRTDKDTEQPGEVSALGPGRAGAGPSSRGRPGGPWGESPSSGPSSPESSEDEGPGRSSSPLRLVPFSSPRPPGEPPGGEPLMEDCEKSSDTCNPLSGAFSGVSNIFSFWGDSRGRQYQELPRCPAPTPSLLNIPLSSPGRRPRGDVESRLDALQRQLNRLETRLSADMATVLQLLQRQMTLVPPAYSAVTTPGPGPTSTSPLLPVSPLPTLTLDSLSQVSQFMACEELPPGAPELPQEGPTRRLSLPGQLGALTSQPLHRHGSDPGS
Regarding `COc1ccccc1C1=NOC(C(=O)N2CCN(C(=O)c3ccco3)CC2)C1` (stereo not shown), the “hERG current change (%, negative = inhibition) at 1uM” value stood at 8.33%.

Turning to `CN(C(=O)c1cccs1)c1ccc(OCC(=O)N2CCC(C(N)=O)CC2)cc1`, the “hERG current change (%, negative = inhibition) at 1uM” value was found to be 25.6%.

On to `O=C(O)C(=O)O.O=[N+]([O-])c1cccc(OCCN2CCC(Cc3ccccc3)CC2)c1`, for which the “hERG current change (%, negative = inhibition) at 1uM” value is on record as -23.6%.

With `COc1cc(O)c(C(CCN2CCN(c3ccccc3)CC2)c2ccc3c(c2)OCO3)c(OC)c1` (stereo not shown), the “hERG current change (%, negative = inhibition) at 1uM” value came out at 5.8%.

For the compound `CN(C)[C@@H]1CCC[C@H]1OC(=O)C(c1ccccc1)c1ccccc1`, the “hERG current change (%, negative = inhibition) at 1uM” value is -40.2%.

As to `O=C1Nc2c(c(=O)[nH]c(=O)n2Cc2ccccc2)C1(NS(=O)(=O)c1ccccc1)C(F)(F)F` (stereo not shown), the “hERG current change (%, negative = inhibition) at 1uM” value is 14.5%.

As for `CCNS(=O)(=O)c1ccc(CCC(=O)N2CCN(c3ccccc3)CC2)cc1`, the “hERG current change (%, negative = inhibition) at 1uM” value was 3.97%.

As to `COC(=O)/C=c1/s/c(=C(/C#N)C(=O)N2CCCCC2)n(-c2ccccc2)c1=O`, the “hERG current change (%, negative = inhibition) at 1uM” value is on record as 9.76%.

As for `CCCCN(C(=O)c1ccc(C)c(S(=O)(=O)N2CCOCC2)c1)c1c(N)n(CCCC)c(=O)[nH]c1=O`, the “hERG current change (%, negative = inhibition) at 1uM” value is 5.43%.

`CC1CN(C(=O)COC(=O)COc2ccc(C#N)cc2)CC(C)O1` (stereo not shown): the “hERG current change (%, negative = inhibition) at 1uM” value was found to be 11.6%.

Take `CN1CCN(c2ccc([N+](=O)[O-])cc2C(=O)c2ccccc2)CC1`: the “hERG current change (%, negative = inhibition) at 1uM” value was determined as -17.5%.

For the compound `CCCN(C(=O)c1ccc(N(C)S(=O)(=O)c2ccc(C)cc2)cc1)C1CCS(=O)(=O)C1` (stereo not shown), the “hERG current change (%, negative = inhibition) at 1uM” value was 14.8%.

Take `Cl.ClCCN1CCN(c2ccnc3cc(Cl)ccc23)CC1`: the “hERG current change (%, negative = inhibition) at 1uM” value was 7.03%.

As for `CCc1ccc(CNC(=O)Cn2nc(-c3ccccc3)ccc2=O)cc1`, the “hERG current change (%, negative = inhibition) at 1uM” value is listed as 8.46%.

`CCCC(=O)N(Cc1cc(=O)[nH]c2ccccc12)c1ccccc1C`: the “hERG current change (%, negative = inhibition) at 1uM” value turned out to be 13.1%.

As to `Cn1c2ccccc2c2c(C(=O)NCc3ccco3)cn(C3CCCCC3)c(=O)c21`, the “hERG current change (%, negative = inhibition) at 1uM” value stood at 7.44%.

In the case of `CC1CCN(CCc2nc3cc(NS(=O)(=O)c4ccccc4)ccc3n2C)CC1`, the “hERG current change (%, negative = inhibition) at 1uM” value was -53.3%.

For `CCCSc1nnc2n(N)c(=O)c3ccccc3n12`, the “hERG current change (%, negative = inhibition) at 1uM” value is on record as 11.3%.

On to `COc1ccc(NC(=O)CCCn2cc([N+](=O)[O-])cn2)cc1`, for which the “hERG current change (%, negative = inhibition) at 1uM” value is listed as 1.91%.

Consider `CC(=O)N/N=C/c1cc(C)n(-c2ccc(Br)cc2)c1C`, for which the “hERG current change (%, negative = inhibition) at 1uM” value is 1.14%.

As for `O=C(NCc1cc(C(F)(F)F)cc(C(F)(F)F)c1)C1CC(c2cccc(F)c2)=NO1` (stereo not shown), the “hERG current change (%, negative = inhibition) at 1uM” value turned out to be 2.14%.

For the compound `CCCCN(C)C(=O)C1CCN(Cc2ccc(OCc3ccccc3)cc2)CC1.O=C(O)C(=O)O`, the “hERG current change (%, negative = inhibition) at 1uM” value is -55.7%.

For the compound `CN(CCc1ccccc1)C1CCCN(S(=O)(=O)c2cccc(F)c2)C1` (stereo not shown), the “hERG current change (%, negative = inhibition) at 1uM” value was -2.76%.

In the case of `CCCc1cc(C(=O)O)c2ccccc2n1`, the “hERG current change (%, negative = inhibition) at 1uM” value was -0.521%.

In the case of `Cc1ccc(NCc2nnc(SCCN3CCCCC3)n2CC2CCCO2)cc1Cl` (stereo not shown), the “hERG current change (%, negative = inhibition) at 1uM” value is recorded as -59.1%.

As for `N=c1c(S(=O)(=O)c2ccccc2)cc2c(=O)n3ccccc3nc2n1Cc1cccnc1`, the “hERG current change (%, negative = inhibition) at 1uM” value worked out at 6.5%.

For `CSCCC(=O)N(C)CC1CCCN(CCc2cccc(C(F)(F)F)c2)C1` (stereo not shown), the “hERG current change (%, negative = inhibition) at 1uM” value is -55.1%.

With `CC(C)Sc1nc2c(c(=O)[nH]c(=O)n2C)n1Cc1ccc(Cl)cc1`, the “hERG current change (%, negative = inhibition) at 1uM” value is 4.3%.

On to `N#Cc1ccc(CSc2nnc(-c3ccncc3)n2CCc2ccccc2)cc1`, for which the “hERG current change (%, negative = inhibition) at 1uM” value is on record as -78.2%.

Regarding `CCOC(=O)C(C)n1cnc2c(nnn2Cc2ccc(C)cc2)c1=O` (stereo not shown), the “hERG current change (%, negative = inhibition) at 1uM” value worked out at 11.6%.

On to `Cl.c1ccc(CN2CCN(c3nc(NCc4ccco4)c4ccccc4n3)CC2)cc1`, for which the “hERG current change (%, negative = inhibition) at 1uM” value is listed as -54.5%.

As for `Cc1noc(N)c1C(=O)Nc1ccc(C(C)(C)C)cc1`, the “hERG current change (%, negative = inhibition) at 1uM” value is reported as -5.42%.

Take `CCCCCn1c(=O)c(C(=O)NCc2ccncc2)c(O)c2ccccc21`: the “hERG current change (%, negative = inhibition) at 1uM” value is 2.72%.

Regarding `Cc1ccc(CNS(=O)(=O)/C=C/c2ccc3c(c2)OCO3)cc1`, the “hERG current change (%, negative = inhibition) at 1uM” value was -0.964%.

As to `COc1cccc(-c2nc(CS(=O)(=O)CC(=O)NCCC(C)C)c(C)o2)c1`, the “hERG current change (%, negative = inhibition) at 1uM” value is reported as 14.4%.

For `COC(=O)C(Cc1ccc(OC(=O)c2ccc(C(F)(F)F)cc2)cc1)N1Cc2ccccc2C1=O` (stereo not shown), the “hERG current change (%, negative = inhibition) at 1uM” value is 13.8%.

With `O=C(/C=C/c1cccc([N+](=O)[O-])c1)N1CCN(Cc2ccccc2)CC1`, the “hERG current change (%, negative = inhibition) at 1uM” value is -20.3%.

`Clc1ccccc1CSc1nnc(-c2cccnc2)n1Cc1ccco1`: the “hERG current change (%, negative = inhibition) at 1uM” value was found to be -14.2%.

Turning to `CCOc1ccccc1NC(=O)C(NCC1(N2CCCCC2)CCCCC1)c1ccccc1.O=C(O)C(=O)O` (stereo not shown), the “hERG current change (%, negative = inhibition) at 1uM” value is -57.4%.

Consider `N=c1c(C(=O)NCCc2ccccc2)cc2c(=O)n3ccccc3nc2n1CCCN1CCOCC1`, for which the “hERG current change (%, negative = inhibition) at 1uM” value is given as -77.8%.

Turning to `CC(NC(=O)c1cc(S(=O)(=O)N(C)C)ccc1Cl)c1ccc(-n2ccnc2)cc1` (stereo not shown), the “hERG current change (%, negative = inhibition) at 1uM” value was -55.3%.

On to `O=C(c1cccs1)N1CCN(c2nc3ccccc3s2)CC1`, for which the “hERG current change (%, negative = inhibition) at 1uM” value is 7.28%.

For `O=C(Nc1ccnn1C1CCN(CCCC2CCCC2)CC1)c1ccccc1Cl`, the “hERG current change (%, negative = inhibition) at 1uM” value is given as -99%.
